HT1080NT lethal: qHTS for induction of synthetic lethality in tumor cells producing 2HG: qHTS for the HT-1080-NT fibrosarcoma cell line | HT-1080-NT fibrosarcoma viability, CellTiter-Glo ATP luminescence, 48 h | Potency, µM (titrated, usually from 46.1 µM), for inactives: at the highest dose activity, negative = less viability, usual class: cytotoxic | 360,000 tested, 1.6% active | AID 686970, 2013;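 also: NT is the 2HG producing partner of a matched IDH1 knockdown line; potency is read from the fitted curve at half-maximal effect; 0% = DMSO-treated cells and -100% = media-only wells without cells; nearly all actives have a fitted effect of over 55% in size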
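750 cells/well, RPMI + 5% FBS; 2 h settle, compound pin-transfer, 48 h at 37 degrees C. CellTiter-Glo 10 min RT, luminescence. Normalized to DMSO and media-only wells.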
IL1B secr inh: qHTS for Inhibitors of Inflammasome Signaling: IL-1-beta AlphaLISA Primary Screen. 360,000 tested, 4.7% active. THP-1 LPS/ATP IL-1B secretion, AlphaLISA, 16 h; hits give low values. activity change, % at 57.5 µM; in the data active = activity change below about -50%; inconclusive = mostly about -30% to -49%
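THP-1 cells pretreated 1 hr with compounds (up to 57.5 uM final), then stimulated with LPS (250 ng/mL final) plus ATP (1.25 mM final); secreted IL-1B measured by AlphaLISA after 16 hr, decreased signal indicating inhibition.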
HT1080 IDH1KD tx: qHTS for induction of synthetic lethality in tumor cells producing 2HG: qHTS for the HT-1080-IDH1KD cell line | HT-1080 IDH1 knockdown viability, ATP luminescence, 48 h | Potency, µM (series often up to 46.1 µM), without a hit: top-dose activity, negative = toxicity, most hits filed as cytotoxic | 360,000 tested, 2% active | AID 686971, 2013;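 also: potency is read from the fitted curve at half-maximal effect; 0% = DMSO wells and -100% = cell-free medium wells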
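Assay cells: HT-1080 with IDH1 knockdown, 750 per well, RPMI/5% FBS. Exposure: 48 h at 37 °C following 2 h pre-incubation. Read: CellTiter-Glo luminescence; fitted concentration-response, curve class assigned.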
TDP1 cell noCPT: qHTS for Inhibitors of human tyrosyl-DNA phosphodiesterase 1 (TDP1): qHTS in cells in absence of CPT; DT40 Tdp1-/- hTDP1 cells, no CPT, ATP luminescence, 48 h; Potency, µM (top dose mostly 46.2 µM), for inactives: at the highest dose activity change, negative = growth inhibition, usual class: inhibitors; 420,000 tested, 15% active; AID 686978, 2013; also: potency is read from the fitted curve at half-maximal effect; nearly all actives have a fitted effect of over 55% in size
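Growth kinetics read by CellTiter-Glo luminescence after ≥48 hr at 37 °C. Cells: DT40 Tdp1-/- stably carrying human TDP1, 400 per well, compound exposure in the absence of CPT (DMSO vehicle).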
DT40 TDP1 CPT: qHTS for Inhibitors of human tyrosyl-DNA phosphodiesterase 1 (TDP1): qHTS in cells in presence of CPT. AID 686979, 2013. chicken DT40 Tdp1-/-;hTDP1 cells + 20 nM CPT, ATP luminescence, 48 h. 420,000 tested, 12% active. Potency, µM (top dose mostly 46.2 µM), without a hit: at the highest dose activity change, negative = growth inhibition, most hits filed as inhibitors; also: potency is read from the fitted curve at half-maximal effect; nearly all actives have a fitted effect of over 55% in size
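Chicken DT40 Tdp1-/- cells complemented with human TDP1, 400 cells/well, exposed to compounds plus 20 nM camptothecin for at least 48 h at 37 C; viability read as ATP content by CellTiter-Glo luminescence.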
Numbers without * were called inactive; ? = inconclusive; nt = not tested or not shown; [ ] = dose if it differs, or a comment. Shown are actives, neighbours in structure and some others; about 19% of the full set was active somewhere. Unless noted, calls follow the shape of the dose curve; as a rule, active = well fitted curve in the direction sought with a large enough effect; inconclusive = small, poorly fitted or top-dose-only effect, or another doubt; inactive = no such curve, though single readings can be large; an effect the other way counts as inactive or inconclusive. Unless noted, % is scaled to controls: 0 for no effect and ±100 for the full control effect.

SMILES | HT1080NT lethal | IL1B secr inh | HT1080 IDH1KD tx | TDP1 cell noCPT | DT40 TDP1 CPT
CCOC(=O)N1CCN(Cc2nc3cc(NC(=O)CC(C)C)ccc3n2CC)CC1 | -28.9% | -16.7 | ? | 9.2µM* | 14.6µM*
CC(Cc1ccccc1)C(=O)N[C@@H](CO)Cc1ccccc1 (some centres undefined) | 8.7% | 0.0 | 5.3% | 2.0% | 14.6%
COc1ccccc1NC(=O)C1CCCN(c2ncnc3onc(-c4ccc(F)cc4)c23)C1 (centres undefined) | nt | nt | nt | 16.4µM* | ?
CC1CC(C)CN(S(=O)(=O)c2ccc(C(=O)N3CC(C)OC(C)C3)cc2)C1 (centres undefined) | 2.6% | 2.8 | 2.3% | ? | -23.8%
Cc1ccsc1C(=O)OCC(=O)NCc1ccccc1 | -3.1% | -0.2 | -4.6% | -0.3% | 13.1%
O=C(COc1ccccc1)N1CCN(c2ccc([N+](=O)[O-])c(N3CCCCC3)c2)CC1 | 9.1% | -52.6* | 6.6% | ? | ?
Clc1ccc(/C=C/c2ccc3ccccc3n2)c(Cl)c1 | nt | nt | nt | ? | -5.9%
O=C(NCCc1ccc(Cl)cc1)C1CCC(CNc2nc(=S)[nH]c3ccccc23)CC1 (centres undefined) | -10.0% | -2.9 | 3.3% | 9.2µM* | 6.51µM*
C#CCNC(=O)C[C@@H]1C[C@@]2(C(=O)OCC)CCC=C2N(Cc2ccc(Cl)cc2Cl)C1=O | ? | 11.2 | -16.7% | 23.1µM* | ?
COc1ccc(C(=O)NCc2cccnc2)cc1S(=O)(=O)N1CCCc2ccccc21 | -8.1% | 15.0 | -0.9% | ? | ?
Cc1ccc(CNC(=O)CN2C(=O)NC(C)(c3cccc(Br)c3)C2=O)cc1 (centres undefined) | 0.6% | -13.8 | 0.0% | ? | -26.0%
CCOC(=O)c1oc2ccccc2c1NC(=O)c1cccc(OC)c1 | 7.0%[9.24 µM] | -18.7 | -17.4% | 18.4µM* | 13µM*
O=C(Oc1cccc2cccnc12)c1cccs1 | 14.6µM* | 122.6 | 6.51µM* | 0.82µM* | 0.92µM*
COc1cccc(CNC(=O)CCNS(=O)(=O)c2ccc(Br)s2)c1 | -1.4% | 20.2 | 16.9% | ? | ?
O=C(CCCc1ccccc1)N1CCN(c2ccc([N+](=O)[O-])cc2)CC1 | -14.4% | -1.7 | 1.6%[9.24 µM] | 18.4µM* | 18.4µM*
CCCCCC1C(=O)C[C@@H]2CCN3C(=O)CCC[C@H]1[C@H]23 (some centres undefined) | -4.5% | 60.8 | 0.3% | ? | -15.7%
O=C(CCS(=O)(=O)c1cccs1)Nc1ccc(C(=O)NC2CCCC2)cc1 | 12.3% | 34.8 | 15.9% | 15.8% | 0.5%
COc1ccc(C2C(C#N)=C(N)Oc3cc(C)[nH]c(=O)c32)c(OC)c1OC (centres undefined) | 6.6% | 12.5 | 7.4% | -0.4% | -3.6%
O=C(/C=C/c1ccc(S(=O)(=O)N2CCOCC2)cc1)NC(=S)Nc1ccc(Cl)cc1Cl | -21.1% | -90.2* | -12.9% | ? | ?
O=C(CCN1C(=O)c2ccccc2S1(=O)=O)NCc1ccccc1 | 23.1% | 11.7 | 14.1% | 4.6% | 9.5%
CC1=CC(c2ccccc2)=NS(=O)(=O)N1 | 1.3% | -104.0* | -0.3% | -5.1% | -5.9%
O=C(Nc1ccccc1C(=O)N/N=C/c1ccco1)c1ccc(F)cc1 | ? | 2.2 | ? | -28.9% | -16.4%
COc1ccccc1-c1nnc(SCC(=O)Nc2c(Cl)cccc2Cl)o1 | -8.4% | -9.5 | -14.7% | 20.6µM* | 18.4µM*
Cc1cccc(Nc2nnc(-c3ccc(C)c(S(=O)(=O)N4CCOCC4)c3)c3ccccc23)c1 | nt | nt | nt | 6.51µM* | 16.4µM*
CSc1nc2cc(C)nn2c(-c2ccccc2)c1C#N | 20.5% | 3.3 | 1.8% | -1.3% | -1.9%
SMILES | HT1080NT lethal | IL1B secr inh | HT1080 IDH1KD tx | TDP1 cell noCPT | DT40 TDP1 CPT
O=C(O)CC1S/C(=N\N=C2\C(=O)Nc3ccccc32)N(c2ccc(O)cc2)C1=O (centres undefined) | 6.1% | 13.0 | 5.0% | 22.0% | -10.3%
Cc1ccc(S(=O)(=O)N2CCN(Cc3nc4ccc(C)cc4o3)CC2)cc1 | nt | nt | nt | ? | -26.1%
COc1ccc(/C=C/CN2CCCC(CCC(=O)NCc3ccc(F)c(F)c3)C2)cc1 (centres undefined) | ? | -84.0* | ? | 16.4µM* | ?
Cc1cc(C)c(S(=O)(=O)N2CCN(C(=O)c3ccc(-n4cncn4)c([N+](=O)[O-])c3)CC2)c(C)c1 | -3.2% | -4.2 | 0.3% | 13µM* | ?
O=c1[nH]c2cccc(Cl)c2n(CCNc2ncc(C(F)(F)F)cc2Cl)c1=O | 23.1µM* | -28.9 | ? | ? | ?
N#Cc1ccc(/C=C/C(=O)c2cccnc2)cc1 | ? | ? | ? | 14.6µM* | 10.3µM*
Nc1nc(Nc2ccccc2)nc2c1ncn2[C@@H]1O[C@H](CO)[C@@H](O)[C@H]1O | 27.0% | -18.5 | 9.9% | 2.6% | 7.7%
Cc1ccc(O)c(NC(=O)C2CC(c3cccc(Br)c3)=NO2)c1 (centres undefined) | -10.6% | -5.2 | -14.5% | -13.5% | 8.6%
COc1c2ccccc2nc2ccccc12 | -9.5% | 7.0 | -9.2% | ? | ?
Oc1[nH]c2ccccc2c1N=NC(=S)NCCc1ccccc1 | -10.6% | -1.8 | ? | ? | 16.4µM*
CCCCOCCCNC(=O)C[C@@H]1C[C@@]2(C(=O)OCC)CCC=C2N(Cc2ccc(Cl)cc2Cl)C1=O | ? | -89.4* | ? | 14.6µM* | 20.6µM*

High-throughput results as filed in PubChem.
